From PubChem BioAssay (Tox21)
Records with an inconclusive call do not appear. The source made the active and inactive calls. Calls come from the whole dose curve.

The molecules below were run against Retinoic acid receptor RXR-alpha (Homo sapiens) (UniProt P19793) (assay: qHTS assay to identify small molecule agonists of the RXR signaling pathway (AID 1159527; note: nearly all actives have a fitted effect of over 35% in size)). Settings: HEK293T RXRa-UAS-bla, beta-lactamase ratio, 16 h; series mostly up to 76.8 µM; activation: at the top concentration.
Description: U.S. Tox21 Program National Center for Advancing Translational Sciences [NCATS] NIH Chemical Genomics Center [NCGC] U.S. Environmental Protection Agency [EPA] National Institutes of Environmental Health Sciences [NIEHS] National Toxicology Program [NTP] U.S. Food and Drug Administration [FDA] Tox21 Assay Overview: The Retinoid X receptor (RXR), a nuclear hormone receptor expressed in liver, spleen, placenta, epidermis, central nervous system. These receptors are able to form homo and heterodimers with other nuclear receptors and due to this heterodimerizing ability, RXR functions as master regulators producing diverse physiological effects. Three subtypes of RXR exist; alpha, beta and gamma. Retinoid X receptor alpha (RXR-alpha) has potential roles in metabolic signaling pathways, skin alopecia, dermal cysts, cardiac development, insulin sensitization etc. Therefore screening environmental chemicals on RXR-alpha signaling can be used for the studies focused on such therapeutic applications. For quantification of RXR-alpha ligands signaling, GeneBLAzer RXR alpha-UAS-bla HEK 293T (Life Technologies, Carlsbad, CA) cells containing a beta-lactamase reporter-gene under control of Retinoid X receptor-alpha response element were used to screen Tox21 10K library.
Tox21 Assay Protocol Summary: RXR-alpha HEK 293T cells were dispensed at 2,000 cells/6 uL of assay medium containing 2% charcoal-stripped FBS using a Multidrop Combi (ThermoFisher Scientific, Waltham, MA) dispenser. The assay was performed in black wall/clear-bottom 1536-well plates (Greiner Bio-One North America Inc. Monroe, NC). 9-cis retinoic acid was used as a positive control in the agonist mode screen. After the assay plates were incubated at 37 C and 5% CO2 for 5 hr, 23 nL of compounds dissolved in DMSO, positive controls or DMSO only were transferred to the assay plate by a Pintool station (Kalypsys, San Diego, CA). The assay plates were incubated at 37 C and 5% CO2 for 16 hr. One uL of LiveBLAzer B/G FRET substrate (Life Technologies) was added using a Flying Reagent Dispenser (Aurora Discovery, San Diego, CA) and the plates were incubated at room temperature for 2 hr. Fluorescence intensity (405 nm excitation, 460/530 nm emission) was measured using an Envision plate reader (PerkinElmer, Shelton, CT).
% is set by controls: 0 for no effect and ±100 for the full control effect; potency is the fitted concentration of half-maximal effect.

Chain of Retinoic acid receptor RXR-alpha (Homo sapiens) (P19793 whole entry, looked up): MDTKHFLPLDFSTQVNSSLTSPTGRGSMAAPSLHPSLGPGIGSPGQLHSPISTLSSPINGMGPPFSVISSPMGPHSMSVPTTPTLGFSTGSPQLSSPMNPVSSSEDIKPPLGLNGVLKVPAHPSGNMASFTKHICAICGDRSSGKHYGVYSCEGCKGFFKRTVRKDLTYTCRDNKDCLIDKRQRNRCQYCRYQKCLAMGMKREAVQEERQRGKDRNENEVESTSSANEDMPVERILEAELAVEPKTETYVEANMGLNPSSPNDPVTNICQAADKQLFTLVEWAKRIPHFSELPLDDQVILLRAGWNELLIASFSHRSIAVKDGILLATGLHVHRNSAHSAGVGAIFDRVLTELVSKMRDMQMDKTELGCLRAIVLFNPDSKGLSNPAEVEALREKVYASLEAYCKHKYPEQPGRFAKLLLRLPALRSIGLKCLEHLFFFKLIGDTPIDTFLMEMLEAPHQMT

Row | Compound | activation | Potency
1 | CCCCCCCCCCc1ccccc1 | -0.0351% (inactive) | –
2 | CCCCCCCCCCCCCCNCCO | -15.6% [at 35.3 µM] (inactive) | –
3 | CC(=O)Oc1ccc(C2(c3ccc(OC(C)=O)cc3)C(=O)Nc3ccccc32)cc1 | -3.87% [at 35.3 µM] (inactive) | –
4 | NCCCC(O)(P(=O)(O)O)P(=O)(O)O | 1.14% [at 35.3 µM] (inactive) | –
5 | CC(C)(C)c1cc(CCC(=O)NCCCCCCNC(=O)CCc2cc(C(C)(C)C)c(O)c(C(C)(C)C)c2)cc(C(C)(C)C)c1O | 2.22% (inactive) | –
6 | CCc1cccc(C)c1 | 8.33% (inactive) | –
7 | CCC1CCCCC1 | 4.37% (inactive) | –
8 | C[C@@H]1CC[C@H]2C(C)(C)[C@H]3C[C@@]12CC[C@@]3(C)O | -10.7% (inactive) | –
9 | CCCC(C)CCC(C)=O (stereo not given) | 10.3% (inactive) | –
10 | CC(=O)O[C@@H]1C[C@@H]2CC[C@@]1(C)C2(C)C | -9.55% (inactive) | –
11 | CCC(=O)CC(C)CC (stereo not given) | 2.44% [at 0.29 µM] (inactive) | –
12 | CCOC(=O)N1CCC(=C2c3ccc(Cl)cc3CCc3cccnc32)CC1 | -14.6% [at 35.3 µM] (inactive) | –
13 | CCCCCCCCCCCCCc1ccccc1 | 2.11% [at 35.3 µM] (inactive) | –
14 | C/C=C/c1ccc(OC)c(OC)c1 | 0.0376% (inactive) | –
15 | C[Si](C)O[Si](C)C | 2.79% (inactive) | –
16 | CCCCN(C)C | 8.82% (inactive) | –
17 | CCCCOC(=O)C(C)CC (stereo not given) | 10% (inactive) | –
18 | CCCCCCS | -10.3% (inactive) | –
19 | O=C[C@H](O)[C@H](O)[C@H](O)CO | 1.36% (inactive) | –
20 | O=C=NCc1cccc(CN=C=O)c1 | -0.945% [at 15.8 µM] (inactive) | –

Row | Compound | activation | Potency
21 | CCCCCCCOC(=O)c1ccc(O)cc1 | -11.7% (inactive) | –
22 | OCCCS | -7.66% (inactive) | –
23 | CCc1c(Br)c(Br)c(Br)c(Br)c1Br | – | 38.9 µM (active)
24 | Cc1ccc(O)cn1 | 0.806% (inactive) | –
25 | CCCCCCCC/C=C\CCCCCCCC(=O)NCc1ccc(O)c(OC)c1 | -23% [at 35.3 µM] (inactive) | –
26 | CC1=C(/C=C/C(C)=C/C=C/C(C)=C\C=O)C(C)(C)CCC1 | – | 0.328 µM (active)
27 | CCCCCCCC(OC)OC | 1.13% [at 35.3 µM] (inactive) | –
28 | COc1cccc(OC)c1O | 2.06% (inactive) | –
29 | CC(C)(C)C1=CC(=O)C=C(C(C)(C)C)C1=O | -0.441% (inactive) | –
30 | Cc1cn[nH]c1 | 0.258% [at 35.3 µM] (inactive) | –
31 | O=CC1CC1 | 1.93% (inactive) | –
32 | CCOC(=O)COc1ccc(C)cc1 | -1.45% (inactive) | –
33 | CC(=O)c1ccccc1N | -0.957% (inactive) | –
34 | CCc1cccc(CC)c1NC(=O)C(=O)O | 0.489% (inactive) | –
35 | NCCCCCCNCCCCCCN | -1.12% (inactive) | –
36 | OCCC(O)CO (stereo not given) | 4.39% (inactive) | –
37 | CC(C)C(=O)OCc1ccccc1 | -2.13% (inactive) | –
38 | OCCCCl | 2.11% (inactive) | –
39 | Brc1ccccc1-c1ccccc1 | -8.69% (inactive) | –
40 | CN1[C@@H]2CC[C@@H]1CC(OC(=O)C(CO)c1ccccc1)C2 (stereo not given in full) | 0.537% [at 35.3 µM] (inactive) | –
